Experimental data published in PubChem BioAssay (NCATS).
Records with an inconclusive call do not appear. Active and inactive are the calls of the source. Calls come from the whole dose curve; as a rule, active = well fitted curve in the direction sought with a large enough effect; inconclusive = small, poorly fitted or top-dose-only effect, or another doubt; inactive = no such curve, though single readings can be large; an effect the other way counts as inactive or inconclusive.

Tests used:
[1] = Vero cells viability qHTS for Zika virus inhibitors (AID 1347167)
Procedure, shortened: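 Counter-screen for cytotoxicity of hits from NS2B-NS3 protease qHTS. Overnight-attached cells (2.5 x 10^5 cells/mL, DMEM/4% FBS) were dosed in titration, incubated 24 to 48 hours, then assayed by CellTiter Glo.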

[2] = HepG2 cells viability qHTS for Zika virus inhibitors (AID 1347168)
From the text: Avindra Nath, Ph.D., National Institute of Neurological Disorders and Stroke (NINDS), Bethesda, MD
Radhakrishnan Padmanabhan, Ph.D., Georgetown University (GU), Washington D.C.
Zika Virus causes congenital defects, including microcephaly and is associated with Guillain-Barre syndrome, eningoencephalitis and myelitis in infected adult. […] Using a target-based approach, we hope to establish a screening paradigm to uncover novel, cell-active NS2B-NS3 protease (Zika Virus) specific inhibitors from NCATS' collection of small molecules using qHTS.
Four assay panel was created to identify potential Zika Virus inhibitors. Namely, (1) GU unlinked NS2B-NS3 AMC tagged protease qHTS, (2) GU unlinked NS2B-NS3 Rhodamine tagged protease qHTS, (3) NINDS linked NS2B-NS3 AMC tagged protease qHTS, (4) NINDS linked NS2B-NS3 Rhodamine tagged protease qHTS. Identified inhibitors were screened against the Vero and HepG2 cell viability assays using CellTiter Glo to exclude cytotoxic compounds.
Early Translation Branch (ETB)
National Center for Advancing Translational Sciences (NCATS), Rockville, MD
National Institute of Health (NIH), Bethesda, Maryland
Vero and HepG2 Cell Viability Assay:
Vero and HepG2 cell cytotoxicity were determined using a luminescent readout with CellTiter Glo reagent (Promega, Madison, WI), which is based on measuring the ATP content within cells. Briefly, 4 microL of Vero or HepG2 cells at 2.5 x 10^5 cells/mL in DMEM containing 4% FBS were dispensed into 1536-well solid bottom tissue treated white plate using a Multidrop Combi dispenser (Thermo Scientific). Plates were incubated at 37 degrees C, 95% humidity, and 5% CO2 overnight to allow for cell attachment. Compounds were dissolved in DMSO at different concentrations and transferred via pintool (Wako Automation), for a final concentration of 0.029 µM - 57 microM. Plates were again incubated for 24 to 48 hours, followed by a 2 microL addition of CellTiter Glo. Finally, plates were incubated for 30 minutes at 37 degrees C and 5% CO2 before being read on a ViewLux (Perkin Elmer) for luminescence.

[3] = Tertiary RLuc qRT-PCR qHTS assay for Zika virus inhibitors (AID 1347169); note: top concentration of the series differs between compounds; nearly all actives have a fitted effect of over 55% in size
Procedure, shortened: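 Vero cells (1,000 per well) plated overnight at 37 degrees C, treated with compound in DMSO, then infected with recombinant ZIKV-RLuc (Cambodian) at MOI 1-2 for 48-72 hrs. Live-cell Renilla luciferase substrate added; luminescence read after 1-1.5 hrs.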

[4] = OV-KATE Cancer Cell Toxicity qHTS against the NCATS CANVASS Library (AID 1347345)
Procedure, shortened: (§1)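 Per well, 1000 cells; exposure 72 h with compound at 11 final concentrations; readout CellTiter-Glo luminescence.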

[5] = HPAF-II Cancer Cell Toxicity qHTS against the NCATS CANVASS Library (AID 1347346); note: series mostly up to about 38 µM; nearly all actives have a fitted effect of over 55% in size
Procedure, shortened: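 HPAF-II cells were seeded at 1000 cells/well, allowed to settle for 4 h at 37 degrees C, then exposed to compounds in an 11-point series for 72 h. Viability was read by CellTiter-Glo luminescence.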

[6] = UWB1.289 Cancer Cell Toxicity qHTS against the NCATS CANVASS Library (AID 1347347); note: series mostly up to about 38 µM; nearly all actives have a fitted effect of over 60% in size
From the text: (§2) Natural products and their derivatives continue to be wellsprings of nascent therapeutic potential. However, many laboratories have limited resources for biological evaluation, leaving their previously isolated or synthesized compounds largely or completely untested. To address this issue, the Canvass library of natural products was assembled (https://tripod.nih.gov/canvass), in collaboration with academic and industry researchers, for quantitative high-throughput screening (qHTS) across a diverse set of cell-based and biochemical assays. The pure (>85% purity by liquid chromatography/mass spectrometry [LC/MS]) Canvass library of 346 natural products were submitted by 45 academic laboratories and companies around the world. […] The library was formatted into 1536-well plates and evaluated in 50 qHTS (in an 11-pnt concentration series) bioassays with broad scope of disease-relevant mechanisms. The resulting data set from 50 different assays was then systematically analyzed to identify overall trends and specific natural products with interesting biological activities. […]
(§3) Cancer Cell Toxicity protocol for cell lines COV-362, OV-KATE, OV-SAHO, UWB1.289, UWB1.289-WTBRCA1, HEK-293, HPAF-II, Panc-1005, SW1088, or U-118MG. […] Luminescence signal was acquired via the ViewLux plate reader (PerkinElmer) using a clear filter, 2 second exposure and 2x binning settings.

[7] = OV-SAHO Cancer Cell Toxicity qHTS against the NCATS CANVASS Library (AID 1347348); note: series mostly up to about 38 µM; nearly all actives have a fitted effect of over 55% in size
Procedure, shortened: as §1

[8] = Panc-1005 Cancer Cell Toxicity qHTS against the NCATS CANVASS Library (AID 1347349); note: series mostly up to about 38 µM; nearly all actives have a fitted effect of over 60% in size
Procedure, shortened: as §1

[9] = SW1088 Cancer Cell Toxicity qHTS against the NCATS CANVASS Library (AID 1347350); note: series mostly up to about 38 µM; nearly all actives have a fitted effect of over 75% in size
From the text: as §2, §3

[10] = U-118MG Cancer Cell Toxicity qHTS against the NCATS CANVASS Library (AID 1347351); note: series mostly up to about 38 µM
Procedure, shortened: as §1

Measured: activity change, negative = inhibition
% is set by controls: 0 for no effect and ±100 for the full control effect.

CN1C[C@@H]2C[C@H]1CN2c1cc2c(cc1F)c(=O)c(C(=O)O)cn2C1CC1
inactive: [1] | [2] | [3]

O=C(O)[C@@H]1[C@H]2C[C@H]3c4[nH]c5ccccc5c4CCN3C[C@@H]2CC[C@@H]1O
inactive: [1] | [2] | [3]

O=C(O)Cn1c(C(=O)Nc2nc(-c3ccccc3Cl)cs2)cc2ccccc21
inactive: [1] | [2] | [3]

COc1ccccc1Oc1c(NS(=O)(=O)c2ccc(C(C)(C)C)cc2)nc(-c2ncccn2)nc1OCCO
inactive: [3] 14.1% [at 1.74 µM]

C[C@@H]1O[C@@H](OC[C@H]2O[C@@H](Oc3c(-c4ccc(O)c(O)c4)oc4cc(O)cc(O)c4c3=O)[C@H](O)[C@@H](O)[C@@H]2O)[C@H](O)[C@H](O)[C@H]1O
inactive: [4] | [5] | [6] | [7] | [8] | [9] | [10]
